# Reference: PubChem BioAssay AID686979 (National Center for Advancing Translational Sciences (NCATS), 2013)
# The whole screen tested about 420,000 compounds, of which about 50,000 (12%) were called active. Not shown: some 26% with an inconclusive outcome. The sample as a whole holds a higher share of actives than the screen did. Values without a mark were called inactive. The call rests on the fitted dose curve; in most records, active means well fitted inhibition curve with a large enough effect; inconclusive means small, poorly fitted or top-dose-only effect; inactive means flat fitted curve, though single readings scatter.
# Test: qHTS for Inhibitors of human tyrosyl-DNA phosphodiesterase 1 (TDP1): qHTS in cells in presence of CPT; further: nearly all actives have a fitted effect of over 55% in size
# Settings: chicken DT40 Tdp1-/-;hTDP1 cells + 20 nM CPT, ATP luminescence, 48 h; series mostly up to 46.2 µM; activity change, negative = growth inhibition: at the top concentration
# Outline: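 Cell growth measured by CellTiter-Glo luminescence after a minimum 48 h, 37 C compound exposure with 20 nM CPT in Tdp1-knockout DT40 cells stably expressing hTDP1, seeded 400/well; qHTS titration format.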
# On the % scale 0 is the no-effect control and ±100 the full control effect; potency means the concentration at half of the fitted maximal effect.
Compound,"activity change, negative = growth inhibition [%]",Potency
CCC(=O)N1CCc2cc(Br)cc(S(=O)(=O)NCc3ccc(Cl)cc3)c21,2.83,–
CCN1CN(Cc2ccccc2)CNC1=S,-9.4,–
Cc1ccc(N2C(=O)CC(NCc3ccc4c(c3)OCO4)C2=O)cc1Cl (stereo not given),2.01,–
O=C(NNC(=S)Nc1ccc(F)cc1)[C@H]1C[C@@H]1c1ccccc1,-0.703,–
O=C(Nc1ccc([N+](=O)[O-])cc1)C1(c2ccccc2)CCOCC1,-26.7,–
Cc1nc2ccc(C(=O)N(C)CC3CCCN(CCc4ccc(Cl)cc4)C3)cc2[nH]1 (stereo not given),-12.6,–
COc1cc(C=O)ccc1Oc1nnnn1-c1ccccc1,13.2,–
O=C(c1cnn(-c2ccc(Cl)cc2)c1)c1ccccc1O,-19.7,–
COc1cccc(CNn2cn[nH]c2=S)c1OCc1ccccc1,8.15,–
O=C(NCC1(N2CCCCC2)CCCCC1)c1ccc(NS(=O)(=O)c2ccc(F)cc2)cc1,-29.5,–
COc1ccc(N(CC(=O)Nc2ccc(C)cc2C)S(=O)(=O)c2ccccc2[N+](=O)[O-])c(OC)c1,-27.2,–
COC(=O)c1c(NC(=O)CCCC(=O)O)sc2c1CCCCC2,2.67,–
CN(C)CCSc1nc(N)c2c3c(sc2n1)COC(C)(C)C3,-2.4,–
O=C(Nc1ccc2c(c1)OCO2)c1cc(-c2cccc(Cl)c2)on1,-12.5,–
COc1ccc([N+](=O)[O-])cc1NC(=O)CC1SC(=Nc2cccc(C)c2C)N(/N=C(\C)c2ccc(C)cc2)C1=O (stereo not given),12.7,–
COc1ccc(S(=O)(=O)n2nc(C)c(S(=O)(=O)N3CCOCC3)c2C)cc1,-1.57,–
CCc1ccccc1OCC(=O)Nc1ccc(C)c(S(=O)(=O)N2CCCCCC2)c1,–,14.6 µM (active)
Cc1ccc(C(NC(=O)C2CCN(CCOc3ccc(Cl)cc3Cl)CC2)c2ccccn2)cc1 (stereo not given),–,25.9 µM (active)
O=C(Nc1ccccc1)c1ccco1,-13.8,–
CNC1(c2nnnn2-c2c(C)cccc2C)CCOC(C)(C)C1 (stereo not given),-0.779,–
O=C(NCC1CCCO1)/C(=C/c1ccc(Cl)cc1)NC(=O)c1ccccc1 (stereo not given),-17.3,–
OCC[C@H]1C[C@@H](O)[C@H](O)[C@]2(OCCCc3ccccc32)O1,-25.4,–
COc1cc(NC(=O)c2[nH]cnc2C(N)=O)cc(C(=O)Nc2cccc(C(F)(F)F)c2)c1,–,20.6 µM (active)
CC1CCN(Cc2nc(-c3ccc(Cl)cc3)no2)CC1,-26.8,–
Cc1cc(O)c(C(c2ccccc2)N2CCN(c3ccccc3F)CC2)c(=O)n1Cc1ccco1 (stereo not given),-9.48,–

Compound,"activity change, negative = growth inhibition [%]",Potency
Fc1cccc(Cc2noc(CN3CCN(c4cnccn4)CC3)n2)c1,1.52,–
Cn1c(-c2ccc(C(F)(F)F)cc2)cc2onc(-c3ccccc3)c2c1=O,-14.9,–
CCC(C)NC(=O)c1cc(Cl)ccc1OC (stereo not given),-7.43,–
O=C(O)CC1(CC(=O)Nc2cccc(C(F)(F)F)c2)CCCC1,-2.74,–
CCCCNC(=O)CCn1c(=O)c2ccccc2n(Cc2cc(C)ccc2C)c1=O,-3.9,–
Cc1nnc(SCC(=O)Nc2ncc3c(n2)CC(C)(C)CC3=O)s1,-8.13,–
O=c1oc2ccccc2cc1-c1csc(Nc2ccc(O)cc2)n1,–,9.2 µM (active)
COc1ccc(C(=O)N[C@H](C(=O)NCc2ccccc2)C(C)C)cc1,1.15,–
CCOc1ccc(CCN2C(=O)C(=O)N([C@@H](CC(C)C)CN3CCC[C@H]3CN3C(=O)C(=O)NC[C@@H]3Cc3ccccc3)C[C@@H]2CC(C)C)cc1,-23.9,–
CCOC(=O)C1CCN(C(=O)CN2C(=O)NC(C)(c3ccc4cc(OC)ccc4c3)C2=O)CC1 (stereo not given),–,18.4 µM (active)
O=C(COc1ccc(Cl)cc1)Nc1ccc(-c2nc3cc(Cl)ccc3o2)c(O)c1,-16.9,–
COc1ccccc1C(=O)Nc1ccc(C)c(S(=O)(=O)N2CCCCC2)c1,–,20.6 µM (active)
Cc1cc(NC(=O)CSc2nc3ccccc3n2CC(C)C)no1,0.712,–
CCCCCCn1c(=O)n2n(c1=O)C[C@]1(OC(=O)NCc3ccc(OC)c(OC)c3)CN(S(=O)(=O)c3ccc(C)cc3)C[C@]1(O)C2,–,23.1 µM (active)
CC(C)CC1(C(=O)NCc2ccccn2)C=CCN1C(=O)c1ccccc1 (stereo not given),3.78,–
O=C(Nc1cccc(F)c1)c1coc(=O)c(Br)c1,–,1.3 µM (active)
CC(C)Oc1ccc(C(CC(=O)N2CCOCC2)C(C)C)cc1 (stereo not given),-3.05,–
COC(=O)c1ccc2ccccc2c1OC1OC(CO)C(O)C(O)C1NC(C)=O (stereo not given),-14.5,–
COC(=O)[C@@H]1CC(O)CN1C(=O)C12CC3CC(CC(C3)C1)C2 (stereo not given in full),0.758,–
Cc1ccc(S(=O)(=O)NCC(=O)OCC(=O)N2CCc3ccccc32)cc1,-5.65,–
CCCCN(CC)CCCNC(=O)c1nn(C)c2c1CSc1ccccc1-2,–,25.9 µM (active)
O=C1/C(=C\c2cccnc2)CN(Cc2ccccc2)C/C1=C\c1cccnc1,–,5.17 µM (active)
O=C(NCCCn1ccnc1)c1cc(Br)c(Br)s1,4.77,–
O=C(NCCN1CCOCC1)c1cccc(S(=O)(=O)Nc2ccc(F)cc2)c1,-5.32,–
CCC(=O)Nc1ccc2nc(SCC(=O)N3CCc4ccccc43)sc2c1,–,16.4 µM (active)
